Test results from PubChem BioAssay AID1159580 (chemical genetic matrix, 2015).
The campaign covered roughly 5,500 compounds. About 2,000 (36%) were called active. Inconclusive results (about 18%) are left out. Cut-off read from the data, not from the text of the source: active = normalized growth mostly below about 0.91 (no sharp cut-off); inconclusive = no clear call, values can overlap the other calls; inactive = mostly above about 0.92. The list shows a part of the results.

Assay: chemical genetic growth profiling, strain panel (AID 1159580);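 note: tested at 20 µM; growth read once vehicle control cultures reached saturation at 30 °C; 1 = growth at the plate median or of vehicle wells; lower values mean less growth of the strain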
Conditions: growth OD
[1] = S. cerevisiae deletion strains, locus YDL101C, strain DUN1, hits give low values
[2] = S. cerevisiae deletion strains, locus YHR030C, strain SLT2, hits give low values

Measured: normalized growth

COCCCNC(=S)N/N=C\c1cc(Br)ccc1O
inactive: S. cerevisiae deletion strains, locus YAR019C, strain CDC15, hits give low values 0.967 | S. cerevisiae deletion strains, locus YBL105C, strain PKC1, hits give low values 0.971 | S. cerevisiae deletion strains, locus YBR135W, strain CKS1, hits give low values 0.962 | S. cerevisiae deletion strains, locus YBR136W, strain MEC1, hits give low values 0.967 | S. cerevisiae deletion strains, locus YBR160W, strain CDC28, hits give low values 0.961 | S. cerevisiae deletion strains, locus YDL017W, strain CDC7, hits give low values 0.966 | S. cerevisiae deletion strains, locus YDL028C, strain MPS1, hits give low values 0.963 | [1] 0.975 | S. cerevisiae deletion strains, locus YDL108W, strain KIN28, hits give low values 0.97 | S. cerevisiae deletion strains, locus YDL132W, strain cdc53, hits give low values 0.963 | S. cerevisiae deletion strains, locus YDL214C, strain PRR2, hits give low values 0.977 | S. cerevisiae deletion strains, locus YDR052C, strain DBF4, hits give low values 0.973 | S. cerevisiae deletion strains, locus YDR054C, strain cdc34, hits give low values 0.956 | S. cerevisiae deletion strains, locus YDR226W, strain ADK1, hits give low values 0.96 | S. cerevisiae deletion strains, locus YDR477W, strain SNF1, hits give low values 0.954 | S. cerevisiae deletion strains, locus YER123W, strain YCK3, hits give low values 0.989 | S. cerevisiae deletion strains, locus YER133W, strain GLC7, hits give low values 0.95 | S. cerevisiae deletion strains, locus YFL009W, strain cdc4, hits give low values 0.96 | S. cerevisiae deletion strains, locus YFL029C, strain CAK1, hits give low values 0.963 | S. cerevisiae deletion strains, locus YFR003C, strain YPI1, hits give low values 0.966 | S. cerevisiae deletion strains, locus YFR019W, strain FAB1, hits give low values 0.983 | S. cerevisiae deletion strains, locus YFR028C, strain CDC14, hits give low values 0.972 | S. cerevisiae deletion strains, locus YGR040W, strain KSS1, hits give low values 0.957 | S. cerevisiae deletion strains, locus YGR052W, strain FMP48, hits give low values 1 | S. cerevisiae deletion strains, locus YGR092W, strain DBF2, hits give low values 0.915 | [2] 0.898 | S. cerevisiae deletion strains, locus YHR079C, strain IRE1, hits give low values 0.967 | S. cerevisiae deletion strains, locus YHR082C, strain KSP1, hits give low values 1.03 | S. cerevisiae deletion strains, locus YHR205W, strain SCH9, hits give low values 0.943 | S. cerevisiae deletion strains, locus YIL147C, strain SLN1, hits give low values 0.957 | S. cerevisiae deletion strains, locus YJL095W, strain BCK1, hits give low values 0.992 | S. cerevisiae deletion strains, locus YJL128C, strain PBS2, hits give low values 0.936 | S. cerevisiae deletion strains, locus YJL157C, strain FAR1, hits give low values 0.965 | S. cerevisiae deletion strains, locus YJR016C, strain ILV3, hits give low values 0.966 | S. cerevisiae deletion strains, locus YJR066W, strain TOR1 (second series), hits give low values 0.983 | S. cerevisiae deletion strains, locus YJR066W, strain TOR1, hits give low values 1.02 | S. cerevisiae deletion strains, locus YKL048C, strain ELM1, hits give low values 0.98 | S. cerevisiae deletion strains, locus YKL067W, strain YNK1, hits give low values 0.984 | S. cerevisiae deletion strains, locus YKL101W, strain HSL1, hits give low values 0.975 | S. cerevisiae deletion strains, locus YKL193C, strain SDS22, hits give low values 0.954 | S. cerevisiae deletion strains, locus YKL203C, strain TOR2, hits give low values 1.02 | S. cerevisiae deletion strains, locus YLR113W, strain HOG1, hits give low values 0.985 | S. cerevisiae deletion strains, locus YLR133W, strain CKI1, hits give low values 0.967 | S. cerevisiae deletion strains, locus YLR403W, strain SFP1, hits give low values 0.91 | S. cerevisiae deletion strains, locus YML070W, strain DAK1, hits give low values 0.982 | S. cerevisiae deletion strains, locus YMR001C, strain CDC5, hits give low values 0.965 | S. cerevisiae deletion strains, locus YMR205C, strain PFK2 (second series), hits give low values 0.973 | S. cerevisiae deletion strains, locus YMR277W, strain FCP1, hits give low values 0.961 | S. cerevisiae deletion strains, locus YNL006W, strain LST8, hits give low values 0.965 | S. cerevisiae deletion strains, locus YNL020C, strain ARK1, hits give low values 0.975 | S. cerevisiae deletion strains, locus YNL161W, strain CBK1, hits give low values 0.962 | S. cerevisiae deletion strains, locus YNL183C, strain NPR1, hits give low values 1.09 | S. cerevisiae deletion strains, locus YNL207W, strain RIO2, hits give low values 0.967 | S. cerevisiae deletion strains, locus YNL222W, strain SSU72, hits give low values 0.966 | S. cerevisiae deletion strains, locus YNL307C, strain MCK1 (second series), hits give low values 0.97 | S. cerevisiae deletion strains, locus YOL078W, strain AVO1, hits give low values 0.964 | S. cerevisiae deletion strains, locus YOL136C, strain PFK27, hits give low values 0.982 | S. cerevisiae deletion strains, locus YOR061W, strain CKA2, hits give low values 0.974 | S. cerevisiae deletion strains, locus YOR119C, strain RIO1, hits give low values 1.03 | S. cerevisiae deletion strains, locus YOR231W, strain MKK1, hits give low values 0.997 | S. cerevisiae deletion strains, locus YOR329C, strain SCD5, hits give low values 0.966 | S. cerevisiae deletion strains, locus YPL031C, strain PHO85, hits give low values 0.938 | S. cerevisiae deletion strains, locus YPL153C, strain RAD53, hits give low values 0.951 | S. cerevisiae deletion strains, locus YPL204W, strain HRR25, hits give low values 0.937 | S. cerevisiae deletion strains, locus YPL209C, strain IPL1, hits give low values 0.965 | S. cerevisiae deletion strains, locus YPL256C, strain CLN2, hits give low values 0.903 | S. cerevisiae deletion strains, locus YPR025C, strain CCL1, hits give low values 0.962 | S. cerevisiae deletion strains, locus YPR106W, strain ISR1, hits give low values 0.971 | S. cerevisiae deletion strains, locus YPR111W, strain DBF20, hits give low values 0.967 | S. cerevisiae deletion strains, strain NNK1, hits give low values 0.982 | S. cerevisiae deletion strains, strain TSCII, hits give low values 0.964

CCOC(=O)N/N=C\c1ccccc1OCC
inactive: S. cerevisiae deletion strains, locus YAL013W, strain DEP1, hits give low values 1.02 | S. cerevisiae deletion strains, locus YBR229C, strain ROT2, hits give low values 0.998 | S. cerevisiae deletion strains, locus YCL061C, strain MRC1, hits give low values 1.02 | [1] 1.01 | S. cerevisiae deletion strains, locus YDL134C, strain PPH21, hits give low values 1.02 | S. cerevisiae deletion strains, locus YDR150W, strain NUM1, hits give low values 0.923 | S. cerevisiae deletion strains, locus YEL061C, strain CIN8, hits give low values 1.02 | S. cerevisiae deletion strains, locus YGR078C, strain PAC10, hits give low values 1 | S. cerevisiae deletion strains, locus YGR229C, strain SMI1, hits give low values 1.01 | [2] 1.02 | S. cerevisiae deletion strains, locus YHR087W, strain rtc3, hits give low values 0.992 | S. cerevisiae deletion strains, locus YJR043C, strain POL32, hits give low values 1.02 | S. cerevisiae deletion strains, locus YJR075W, strain HOC1, hits give low values 0.985 | S. cerevisiae deletion strains, locus YKL190W, strain CNB1, hits give low values 1 | S. cerevisiae deletion strains, locus YLR039C, strain RIC1, hits give low values 0.931 | S. cerevisiae deletion strains, locus YLR058C, strain SHM2 (second series), hits give low values 0.995 | S. cerevisiae deletion strains, locus YLR085C, strain ARP6, hits give low values 1.04 | S. cerevisiae deletion strains, locus YLR262C, strain YPT6, hits give low values 0.917 | S. cerevisiae deletion strains, locus YML094W, strain GIM5, hits give low values 1.02 | S. cerevisiae deletion strains, locus YMR219W, strain ESC1, hits give low values 0.997 | S. cerevisiae deletion strains, locus YMR263W, strain SAP30, hits give low values 1.03 | S. cerevisiae deletion strains, locus YNL128W, strain TEP1, hits give low values 1.01 | S. cerevisiae deletion strains, locus YNL153C, strain GIM3, hits give low values 1.02 | S. cerevisiae deletion strains, locus YNL298W, strain CLA4 (second series), hits give low values 1.03 | S. cerevisiae deletion strains, locus YNL322C, strain KRE1, hits give low values 1 | S. cerevisiae deletion strains, locus YNR030W, strain Alg12, hits give low values 1.02 | S. cerevisiae deletion strains, locus YOL006C, strain TOP1, hits give low values 1.06 | S. cerevisiae deletion strains, locus YPL055C, strain LGE1, hits give low values 0.98 | S. cerevisiae deletion strains, locus YPL241C, strain CIN2, hits give low values 1.02 | S. cerevisiae deletion strains, locus YPR135W, strain CTF4, hits give low values 1.03 | S. cerevisiae strains, strain wild type, hits give low values 1.01
